From PubChem BioAssay
HSF-1 act – HSF-1 activators, primary screen, NIH3T3-HGL cells, MG132 stress, luminescence, single point. 300,000 compounds, 1.7% hits. NIH3T3-HGL HSF-1 luciferase reporter, 8 h; 100% = twice DMSO control signal. activation, % at 9 µM;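 active = mean replicate activation of at least 50% with a set share of replicates each reaching 50%; inconclusive = only one of those two conditions met; inactive = mean below 50% and too few replicates reaching it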;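 also: 0% = median of the neutral control wells and 100% = twice that signal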
HSF1 inhib – HSF1 inhibitors in luciferase reporter cells, primary screen, cell-based, NIH3T3, luminescence; 300,000 compounds, 0.77% hits; activity change, negative = inhibition, % at 7.5 µM (by protocol); NIH3T3-HGL HSE-luciferase, MG132-induced, luminescence 8 h; active compounds read low; AID 2098, 2009;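 active = more than half of replicate wells show activity change below -50%, luminescence cut by over half; inconclusive = some wells, but at most half, below -50%; inactive = no replicate well below -50%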;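 also: luciferase reports HSF-1 transcriptional activity via heat shock element; 0% = median of DMSO wells and -100% = zero luminescence signal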
FXN GAA850 act – FXN promoter activators, primary screen, cell-based, luciferase luminescence, HEK293 lucGAA850; HEK293 lucGAA850 FXN promoter luciferase reporter, 24 h; percent of 10 µM SAHA response; activation, % at 6 µM; 360,000 compounds, 0.56% hits;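 active = activation above the average of all compounds screened plus 3 SD, cutoff fixed separately per campaign, cut at about 7.5% in these data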;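 also: 0% = DMSO wells and 100% = 10 µM SAHA wells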
AHR activator – AHR activators, primary screen, cell-based, luminescence, luciferase reporter, human. Aryl hydrocarbon receptor (Homo sapiens), P35869. AHR-responsive luciferase reporter cells. activation, % at 5 µM. 320,000 compounds, 2.5% hits; in the data active = activation above about 47%;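 also: 0% = vehicle wells and 100% = reference agonist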
Target sequence (P35869 whole entry, looked up): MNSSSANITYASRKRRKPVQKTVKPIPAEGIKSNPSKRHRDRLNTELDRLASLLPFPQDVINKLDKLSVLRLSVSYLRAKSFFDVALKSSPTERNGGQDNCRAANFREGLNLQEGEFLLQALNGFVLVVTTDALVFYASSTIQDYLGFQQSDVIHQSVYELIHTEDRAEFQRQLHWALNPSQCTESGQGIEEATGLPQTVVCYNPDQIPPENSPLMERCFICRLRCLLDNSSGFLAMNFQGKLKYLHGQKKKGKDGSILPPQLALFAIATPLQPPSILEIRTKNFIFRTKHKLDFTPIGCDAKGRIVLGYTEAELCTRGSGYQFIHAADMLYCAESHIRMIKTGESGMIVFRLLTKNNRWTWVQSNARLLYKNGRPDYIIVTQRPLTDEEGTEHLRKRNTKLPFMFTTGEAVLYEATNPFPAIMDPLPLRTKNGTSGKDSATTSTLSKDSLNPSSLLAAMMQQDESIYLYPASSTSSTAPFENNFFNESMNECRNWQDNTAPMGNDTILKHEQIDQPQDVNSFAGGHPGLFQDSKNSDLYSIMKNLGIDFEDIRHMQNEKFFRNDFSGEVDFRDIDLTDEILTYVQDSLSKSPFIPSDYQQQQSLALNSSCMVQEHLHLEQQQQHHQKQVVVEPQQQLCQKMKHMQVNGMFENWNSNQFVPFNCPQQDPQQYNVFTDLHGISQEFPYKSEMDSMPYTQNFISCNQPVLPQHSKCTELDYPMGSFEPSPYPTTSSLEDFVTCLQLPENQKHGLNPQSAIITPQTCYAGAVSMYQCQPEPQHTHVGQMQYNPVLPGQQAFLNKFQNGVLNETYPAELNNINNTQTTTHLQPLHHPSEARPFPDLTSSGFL
GAA30 FXN cntr – GAA30 FXN promoter activators, confirmation, counter-screen for GAA850 frataxin promoter activator project, cell-based, luminescence, HEK293, lucGAA30, triplicate; shares compounds with FXN GAA850 act; HEK293 lucGAA30 FXN promoter luciferase, 24 h; DMSO = 0%, 5 µM ipriflavone = 100%; activation, % at 6 µM; 1,900 compounds, 66% hits; AID 588350, 2011;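 active = mean activation above the mean of solvent-only control wells plus 3 SD, cut at about 22% in these data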;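 also: counterscreen of GAA850 promoter hits where activity marks nonselective or luminescence artifacts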
GAA850 confirm – FXN GAA850 promoter activators in reporter cells, confirmation, cell-based, luminescence, HEK293 lucGAA850, triplicate; shares compounds with FXN GAA850 act; HEK293 lucGAA850 FXN promoter luciferase reporter, 24 h; 100% = activation by SAHA; activation, % at 6 µM; 1,900 compounds, 86% hits; AID 588351, 2011;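 active = mean activation above a set limit taken from the primary screen, cut at about 8% in these data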;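 also: 0% = DMSO wells and 100% = 10 µM SAHA wells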
* = called active by the depositor; ? = inconclusive; nt = no result given. Sampled rows, rich in hits. Any-hit rate of the full collection: about 4.6%.

SMILES	HSF-1 act	HSF1 inhib	FXN GAA850 act	AHR activator	GAA30 FXN cntr	GAA850 confirm
O=C(c1ccccc1Oc1ccc(C(F)(F)F)cc1[N+](=O)[O-])N1CCOCC1	8	1	1	-2	nt	nt
COc1cccc(OC)c1NC(=O)Cc1nn(C)c(=O)c2ccccc12	-20	5	1	4	nt	nt
COc1cc2c(cc1OC)-c1cc(OCc3cccnc3)nc(=O)n1CC2	nt	nt	8.8*	nt	14	13*
N#Cc1cc2c(nc1SCC(N)=O)CCCCC2	11	7	9.6*	12	108*	38*
Cc1ccc(-c2csc3ncnc(N4CCN(C(=O)c5ccco5)CC4)c23)cc1	nt	nt	-1	-1	nt	nt
CCn1ncc(C(=O)Nc2ccc([N+](=O)[O-])cc2OC)c1C	1	-2	0	40	nt	nt
CCn1c2ccccc2c2nc3cc(C(=O)O)ccc3nc21	nt	nt	12*	nt	101*	27*
COC(=O)C1=C(C)N(CCCC(=O)O)C(=O)NC1c1cc2c(cc1[N+](=O)[O-])OCO2 (stereo unspecified)	9	-1	0	14	nt	nt
CCC(=O)Nc1cc2c(cc1Cl)-c1ccccc1C2	nt	nt	8.4*	nt	85*	31*
CCOC(=O)CNc1ncc([N+](=O)[O-])cc1C#N	41	11	2	0	nt	nt
N#CCSc1ccc(-c2nc3ccccc3[nH]2)cn1	49	22	7.8*	11	85*	27*
CCOC(=O)NC(=O)CSc1nc(C)cc(C)c1C#N	21	28	8.2*	3	103*	30*
CN(C)CCNC(=O)COc1cccc2c1OC(C)(C)C2	-9	-2	1	0	nt	nt
O=S(=O)(Nc1ccc(N2CCCCC2)cc1)c1cccc2cccnc12	3	-1	8.0*	-4	19	7
Cc1ccc(OCCOc2cccc(Br)c2)c([N+](=O)[O-])n1	88*	62	7.6*	1	81*	40*
C=CCOc1ccc(/C=C/C(=O)OCC(=O)NC2CCCCCCC2)cc1	-3	-5	2	-1	nt	nt
CCCCCc1nnc(N)s1	-2	-3	4	-1	nt	nt
CCOC(=O)c1sc(=NC(=O)c2ccccc2Br)n(C)c1C	39	26	11*	3	106*	29*
CCCCn1c(SCC(N)=O)nnc1-c1cc(OC)c(OC)c(OC)c1	11	5	nt	nt	nt	nt
COc1ccc(C=NNC(=S)NN=Cc2ccc(OC)c(OC)c2)cc1OC	nt	nt	8.7*	nt	87*	31*
Cc1cc(C(=O)N/N=C/c2cccs2)n[nH]1	32	16	7	11	nt	nt
CC(C)(C)C1CCC(=NNC(=O)C2COc3ccccc3O2)CC1 (stereo unspecified)	nt	nt	-4	0	nt	nt
COc1cc(C(=O)Nc2nc3ccccc3[nH]2)ccc1OC(F)F	48	23	9.6*	1	86*	36*
N#C/C(=N\Nc1ccc(Cl)cc1)C(=N)N1CCCCCC1	11	-1	12*	21	130*	49*
O=C(O)CCC(=O)N1CCC(C(=O)c2cccc(Cl)c2)CC1	10	10	2	0	nt	nt
SMILES	HSF-1 act	HSF1 inhib	FXN GAA850 act	AHR activator	GAA30 FXN cntr	GAA850 confirm
O=C(Oc1ccccc1/C=C\C(=O)c1cc2ccccc2o1)c1cccc(F)c1	235*	199	8.9*	70*	40*	20*
CCOc1ccc(C(CC(=O)O)NC(=O)CCCOc2ccc(Cl)cc2C)cc1 (stereo unspecified)	9	1	0	5	nt	nt
COc1ccc2c(c1)CCc1c(C(=O)Nc3c(C)nn(Cc4ccccc4)c3C)noc1-2	12	3	0	-1	nt	nt
CCCCC1(Cc2ccc([N+](=O)[O-])cc2)C(=O)N(c2ccccc2)N(c2ccccc2)C1=O	4	2	9.5*	-2	14	7
S=C(NCc1ccccc1)Nc1ccncc1	-6	-4	-1	0	nt	nt
COc1cc2c(cc1OC)-c1cc(N3CCCc4ccccc43)nc(=O)n1CC2	-3	-4	10*	15	22	16*
O=C1C=CC(=C(c2ccc(O)cc2)c2ccc(O)cc2)C=C1	nt	nt	8.6*	-3	29*	37*
CCCN1Cc2cccc(C(=O)NCCc3ccccc3)c2C1=O	11	11	1	0	nt	nt
CS(=O)(=O)c1nc([N+](=O)[O-])nn1CCCc1ccccc1	26	18	3	-1	nt	nt
COc1ccc(-c2cn(-c3ccccc3)c(=S)[nH]2)cc1OC	45	24	2	43	nt	nt
Cc1ccc(C(=O)NC2CCCCC2)cc1S(=O)(=O)N1CCCC1	8	-1	3	5	nt	nt
Cc1ccc(SCc2ccc(C(=O)Nc3cccnc3)cc2)cc1	10	3	2	4	nt	nt
Nc1ccc(-c2nc3ccccc3[nH]2)cc1	29	24	-2	17	nt	nt
Cc1cc2cc(CNC(=O)c3ccc(S(=O)(=O)N(C)C)cc3)ccc2n1C	12	-2	1	1	nt	nt
COc1ccc(-c2nc(-c3ccc(O)cc3O)cs2)cc1OC	68*	45	8.7*	nt	75*	36*
O=C(Nc1cccnc1Cl)c1ccc2c(Cl)c3c(nc2c1)CCC3	23	9	7.7*	nt	113*	30*
COc1ccc(Br)cc1/C=C/C(=O)Nc1ccc(C)cc1	6	4	2	47	nt	nt
O=C(c1cc2cc3ccc(Cl)cc3nc2o1)N1CCCCCC1	26	21	5	-4	nt	nt
CNS(=O)(=O)c1cn(CC(=O)NCc2cccc(OC)c2)cc1S(=O)(=O)NC	4	-3	0	2	nt	nt
CC(Oc1ccc(C(C)(C)C)cc1)C(=O)NCC(c1ccco1)N1CCCC1 (stereo unspecified)	nt	nt	8.4*	2	16	9.6*
COCc1cc(C)nc(SCC(=O)Nc2ccccc2C)c1C#N	-3	-3	-1	3	nt	nt
C[C@@H]1CN(c2nc3nonc3nc2N2CCSCC2)C[C@H](C)O1	4	-3	1	1	nt	nt
COC(=O)c1ccc(COC(=O)CNC(=O)c2ccc(-c3ccccc3)cc2)cc1	-6	-10	8.1*	-1	76*	22*
COc1ccc(S(=O)(=O)N2CCCN(S(=O)(=O)c3ccc(OC)c(C)c3)CC2)cc1C	2	-7	8.3*	0	30*	17*
COC(=O)CNC(=O)CN(c1ccc(OC)cc1OC)S(=O)(=O)c1ccccc1	nt	nt	0	1	nt	nt
c1ccc(-c2cc3nc(NCc4ccc5c(c4)OCO5)ccn3n2)cc1	nt	nt	3	nt	nt	nt
